ELG1 genotoxic = induces genotoxicity in HEK293T cells with luciferase-tagged ELG1; Potency, µM (titrated, usually from 46 µM), usual class: activators; actives 1.3% (n = 330,000); HEK293T ELG1-luciferase reporter, luminescence, 16 h; AID 504466; note: nearly all actives have a fitted effect of over 60% in size
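ELG1-luciferase HEK293T cells, 2,000/well; compound pinned in; 16 hr, 37 °C, 5% CO2; ONE-Glo, 30 min RT; luminescence on CCD imager.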
Rab9 prom act = Rab9 promoter activation. actives 2.8% (n = 320,000). Huh7 Rab9 promoter-luciferase reporter, luminescence, 24 h. Potency, µM (top dose mostly 9.22 µM), most hits filed as activators; note: nearly all actives have a fitted effect of over 60% in size
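Huh7 cells stably carrying a Rab9 promoter-luciferase reporter, 1500 cells per well in OP-MEM I with 10% FBS, treated with compound 24 hours at 37C. Luciferase activity read by luminescence after 10 minutes with Amplite reagent.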
NPC1 prom act = activators of NPC1 promoter; AID 485313; Huh7 NPC1 promoter luciferase reporter, 24 h; Potency, µM (doses to about 9.22 µM), actives largely listed as activators; actives 2.4% (n = 320,000); note: nearly all actives have a fitted effect of over 60% in size
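Cells: Huh7 expressing luciferase under the NPC1 promoter, 1500/well. Seeded 2 h, compound added, incubated 24 h at 37 °C. Luciferase reagent, 10 min ambient, then luminescence.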
SMN2 splice enh = increases expression of the SMN2 splice variant | actives 2.8% (n = 210,000) | HEK293 SMN2-luciferase splicing reporter, luminescence, 30-36 h | Potency, µM (titrated, usually from 46.1 µM), actives largely listed as activators | AID 1458; note: nearly all actives have a fitted effect of over 55% in size
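HEK293 cells carry an SMN2 minigene-luciferase reporter in which exon 7 inclusion puts luciferase in frame. Cells were seeded at 2000 cells/well, attached for 10-12 hours, then exposed to compounds for 30-36 hours at 37C before ONE-Glo luminescence.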
KinaseGlo FLuc = Kinase-Glo luciferase inhibition (counter-screen). AID 1379. Kinase-Glo luciferase, ATP luminescence, 8 min. Potency, µM (doses to about 38.3 µM), actives largely listed as inhibitors. Q27757. actives 0.28% (n = 200,000); note: nearly all actives have a fitted effect of over 60% in size
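Kinase-Glo luciferase light output from ATP and luciferin was measured with 10 uM ATP, within the enzyme's linear range. Buffer: 50 mM imidazole pH 7.2, 50 mM KCl, 7 mM MgCl2, 0.01% Tween 20, 0.05% BSA; luminescence read after 8 min at ambient temperature.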
FLuc counter = firefly luciferase modulation, counter-screen for miR-21 project; actives 6.9% (n = 360,000); Potency, µM (highest dose often 57.5 µM), most hits filed as inhibitors; purified FLuc, Km substrates, luminescence inhibition; P08659; note: nearly all actives have a fitted effect of over 55% in size
Target sequence (P08659 whole entry, looked up): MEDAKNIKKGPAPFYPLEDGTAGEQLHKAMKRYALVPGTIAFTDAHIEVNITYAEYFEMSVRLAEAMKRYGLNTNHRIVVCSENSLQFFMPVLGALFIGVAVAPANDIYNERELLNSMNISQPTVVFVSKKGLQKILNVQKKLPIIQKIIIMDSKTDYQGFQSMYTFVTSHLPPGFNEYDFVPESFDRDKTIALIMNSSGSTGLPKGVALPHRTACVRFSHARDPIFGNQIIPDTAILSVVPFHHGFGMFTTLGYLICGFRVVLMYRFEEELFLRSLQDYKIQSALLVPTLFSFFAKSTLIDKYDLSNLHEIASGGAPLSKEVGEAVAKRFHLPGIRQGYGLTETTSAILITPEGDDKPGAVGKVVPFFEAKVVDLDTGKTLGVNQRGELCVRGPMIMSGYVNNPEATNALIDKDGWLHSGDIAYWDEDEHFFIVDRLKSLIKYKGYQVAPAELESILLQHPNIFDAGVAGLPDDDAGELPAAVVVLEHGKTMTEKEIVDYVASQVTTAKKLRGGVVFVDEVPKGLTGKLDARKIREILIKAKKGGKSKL
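Purified P. pyralis luciferase, 10 nM final, with Km-level 10 uM D-luciferin and 10 uM ATP in 50 mM Tris acetate pH 7.5, 10 mM Mg acetate, 0.01% Tween-20, 0.05% BSA; 6-point qHTS titration about 60 µM downward; luminescence read.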
Large screens that a line does not name were inactive. In the library only some 7.3% were active in any assay of this set; here they are far more common. Calls come from the whole dose curve; as a rule, active = well fitted curve in the direction sought with a large enough effect; inconclusive = small, poorly fitted or top-dose-only effect, or another doubt; inactive = no such curve, though single readings can be large; an effect the other way counts as inactive or inconclusive.

CC(C)n1c(SC2C(=O)CC(C)(C)CC2=O)nc2c1c(=O)n(C)c(=O)n2C	SMN2 splice enh 11µM
Cc1cc(N/N=C/c2ccc(O)cc2O)nc(-c2ccccc2O)n1	FLuc counter 2.7µM
Cc1ccc(NC(=O)CCSc2nnc(-c3ccco3)o2)cc1	none
COC(=O)Nc1ccc(Oc2ccccc2)cc1	ELG1 genotoxic inconclusive, SMN2 splice enh inconclusive, FLuc counter inconclusive
O=C(CN1C(=O)c2ccccc2S1(=O)=O)c1ccc(OC(F)F)cc1	FLuc counter 12µM (no result: SMN2 splice enh, KinaseGlo FLuc)
COC(=O)c1cc(NC(=O)/C=C/c2ccccc2)ccc1O	Rab9 prom act inconclusive, NPC1 prom act inconclusive, FLuc counter 10.7µM (no result: SMN2 splice enh)
COc1ccc(Nc2nc(NCC3CCCO3)c3ccccc3n2)c(OC)c1 (centres undefined)	FLuc counter 24µM
CCOc1ccc(-c2c(C)nn3c(C)c(C(=O)NCC(C)c4ccccc4)cnc23)cc1OCC (centres undefined)	none (no result: ELG1 genotoxic, Rab9 prom act, NPC1 prom act, SMN2 splice enh, KinaseGlo FLuc)
O=C(c1cc(-c2cccc(Cl)c2)on1)N1CCc2ccccc2C1	none (no result: SMN2 splice enh, KinaseGlo FLuc)
COc1cc(/C=C2/C(=O)N(c3ccc(C)c(C)c3)N=C2C)cc([N+](=O)[O-])c1O	FLuc counter 17µM (no result: SMN2 splice enh, KinaseGlo FLuc)
Cc1ccc(N(CC(=O)Nc2ccc(-c3nc4ccc(C)cc4s3)cc2)S(C)(=O)=O)cc1	ELG1 genotoxic inconclusive, Rab9 prom act inconclusive, NPC1 prom act inconclusive, FLuc counter 7.6µM
NC(=O)c1ccc(-c2ccccc2F)cc1	FLuc counter inconclusive (no result: SMN2 splice enh, KinaseGlo FLuc)
CCOC(=O)N1CCN(c2nc(-c3ccc(OC)cc3)no2)CC1	NPC1 prom act inconclusive, FLuc counter 17µM
Cc1ccc(S(=O)(=O)NC(=O)Nc2ncn[nH]2)cc1	none (no result: ELG1 genotoxic, Rab9 prom act, NPC1 prom act, FLuc counter)
Cc1cc2c(cc1NS(=O)(=O)c1cccc(C#N)c1)n(C)c(=O)c(=O)n2C	none (no result: ELG1 genotoxic, Rab9 prom act, NPC1 prom act, SMN2 splice enh, KinaseGlo FLuc)
CCS(=O)(=O)N1N=C(c2cccs2)CC1c1cc2cc(C)ccc2nc1Cl (centres undefined)	FLuc counter 16.9µM (no result: SMN2 splice enh, KinaseGlo FLuc)
O=C(Nc1cccs1)Nc1ccccc1Cl	ELG1 genotoxic inconclusive, FLuc counter 26.9µM
NC(=O)COc1ccccc1	none (no result: SMN2 splice enh, KinaseGlo FLuc)
CN1CCN(c2ccc(NC(=O)Cc3ccccc3)cc2)CC1	ELG1 genotoxic 12µM, Rab9 prom act inconclusive, NPC1 prom act inconclusive, FLuc counter 19µM
Fc1cccc(CSc2nc(NCCc3ccccc3)c3ccccc3n2)c1	none (no result: ELG1 genotoxic, Rab9 prom act, NPC1 prom act, SMN2 splice enh, KinaseGlo FLuc)
COCn1c(-c2ccc(OC)cc2)nc2ccccc21	ELG1 genotoxic inconclusive, Rab9 prom act 2.5µM, NPC1 prom act inconclusive, SMN2 splice enh 14µM, KinaseGlo FLuc inconclusive, FLuc counter 6µM
CCCc1cc(=O)[nH]c(SCc2cc(C(=O)OC)c(C)o2)n1	none
Cc1cc2nc(-c3ccccn3)c(-c3ccccn3)nc2cc1C	ELG1 genotoxic inconclusive, NPC1 prom act inconclusive, FLuc counter 4.8µM (no result: SMN2 splice enh, KinaseGlo FLuc)
O=C(Nc1ccc2c(c1)OCO2)Nc1ccc(Br)cn1	ELG1 genotoxic 7.3µM, Rab9 prom act 1.6µM, NPC1 prom act 4µM, SMN2 splice enh 13µM, FLuc counter 6µM
Cc1cccc(-c2noc(CCc3ccccc3)n2)c1	ELG1 genotoxic inconclusive, Rab9 prom act 2.8µM, NPC1 prom act inconclusive, FLuc counter 12µM
Cc1nn(-c2ccccc2)c(N)c1C(O)(C(F)(F)F)C(F)(F)F	none
O=C(NC(=O)c1ccccc1)Nc1ccc(Cl)cn1	ELG1 genotoxic 1.46µM, Rab9 prom act 1µM, NPC1 prom act 0.631µM, FLuc counter 2.13µM (no result: SMN2 splice enh, KinaseGlo FLuc)
COc1ccc(C(=O)N[C@H](C(=O)Nc2nc3ccccc3[nH]2)C(C)C)cc1	ELG1 genotoxic 11.6µM, SMN2 splice enh 10µM, FLuc counter 6.75µM
COc1ccc(S(=O)(=O)n2nc(-c3ccco3)nc2NCc2ccc(C(C)C)cc2)cc1	none (no result: ELG1 genotoxic, Rab9 prom act, NPC1 prom act, SMN2 splice enh, KinaseGlo FLuc)
Cc1ccc(-n2nc(CO)c(C(=O)NCCC(C)C)n2)cc1C	FLuc counter inconclusive (no result: ELG1 genotoxic, Rab9 prom act, NPC1 prom act, KinaseGlo FLuc)

Screening results from PubChem BioAssay.
